Results on 11 molecules are retold here after ChEMBL document CHEMBL3988442, “University of Dundee, Small-Polar-MMV Screening Library” (2021).

For some of these results: Potency and affinity values are given separately.

What all share (parameters): scale not given: direction of the effect not stated beside the values
The target of assay [1] is Protein translocase subunit SecA (Escherichia coli (strain K12)) (UniProt P10408). Description: Assay to Identify E. coli SecA ATPase Inhibitors. Conditions: 30 µM. In kind it is functional.
Assay [2] addresses T1, Ubiquitin-activating enzyme e1, putative (Leishmania donovani (strain BPK282A1)) (UniProt E9BSI1).
T1 sequence (whole entry): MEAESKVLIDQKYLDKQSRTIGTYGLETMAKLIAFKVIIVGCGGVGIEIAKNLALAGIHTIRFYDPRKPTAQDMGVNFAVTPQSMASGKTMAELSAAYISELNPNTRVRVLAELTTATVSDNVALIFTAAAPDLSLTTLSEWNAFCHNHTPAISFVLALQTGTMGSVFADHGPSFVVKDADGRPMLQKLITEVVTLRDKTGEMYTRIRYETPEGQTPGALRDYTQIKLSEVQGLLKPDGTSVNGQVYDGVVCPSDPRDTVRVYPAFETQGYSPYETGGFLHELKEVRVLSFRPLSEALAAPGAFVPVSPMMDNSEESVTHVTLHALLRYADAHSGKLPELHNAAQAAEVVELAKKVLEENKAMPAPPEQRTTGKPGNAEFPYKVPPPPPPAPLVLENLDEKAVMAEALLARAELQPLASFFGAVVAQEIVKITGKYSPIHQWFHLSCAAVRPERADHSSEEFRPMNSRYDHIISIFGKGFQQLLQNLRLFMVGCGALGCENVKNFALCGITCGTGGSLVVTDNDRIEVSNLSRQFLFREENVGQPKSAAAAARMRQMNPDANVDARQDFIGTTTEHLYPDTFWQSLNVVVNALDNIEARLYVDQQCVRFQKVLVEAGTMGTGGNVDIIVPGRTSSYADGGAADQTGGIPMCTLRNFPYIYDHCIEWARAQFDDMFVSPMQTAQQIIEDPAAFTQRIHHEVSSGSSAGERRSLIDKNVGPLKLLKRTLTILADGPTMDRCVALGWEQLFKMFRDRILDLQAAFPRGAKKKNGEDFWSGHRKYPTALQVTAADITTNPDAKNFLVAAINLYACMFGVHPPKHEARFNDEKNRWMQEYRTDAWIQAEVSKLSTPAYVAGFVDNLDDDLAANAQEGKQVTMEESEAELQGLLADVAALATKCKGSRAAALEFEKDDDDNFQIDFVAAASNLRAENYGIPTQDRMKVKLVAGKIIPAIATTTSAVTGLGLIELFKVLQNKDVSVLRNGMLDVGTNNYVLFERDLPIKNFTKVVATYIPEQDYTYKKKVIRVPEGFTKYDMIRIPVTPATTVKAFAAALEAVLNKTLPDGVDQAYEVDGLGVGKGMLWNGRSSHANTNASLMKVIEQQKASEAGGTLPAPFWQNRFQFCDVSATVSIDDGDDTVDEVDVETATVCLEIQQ
Description: Leishmania donovani Ubiquitin Activating Enzyme (LdE1). The following applies: 30 µM. In kind it is functional.

In assay [3] the target is AMP-activated protein kinase, AMPK (Homo sapiens) (UniProt P54646+O43741+P54619+Q9UGJ0+Q9Y478+Q13131+Q9UGI9). Description: AMP-dependent Kinase enzyme assay. An in vitro enzyme assay that detects ADP turnover that is directly proportional to AMPK activity. This uses naive AMPK that is activated during the assay with MK-8722. Conditions: 30 µM. In kind it is functional.

The target of assay [4] is Sialic acid-binding Ig-like lectin 9 (Homo sapiens) (UniProt Q9Y336). Description: Hs-Siglec9 ALPHAscreen SOP 20170721. Conditions: 10 µM.
Another assay concerns Trypanosoma cruzi. Description: Trypanosoma cruzi phosphomannomutase and mannose-1-phosphate guanylyltransferase assay. It counts as functional. The following applies: 10 µM.
The target of assay [5] is T2, Arginase-2, mitochondrial (Homo sapiens) (UniProt P78540).
T2 sequence (whole entry): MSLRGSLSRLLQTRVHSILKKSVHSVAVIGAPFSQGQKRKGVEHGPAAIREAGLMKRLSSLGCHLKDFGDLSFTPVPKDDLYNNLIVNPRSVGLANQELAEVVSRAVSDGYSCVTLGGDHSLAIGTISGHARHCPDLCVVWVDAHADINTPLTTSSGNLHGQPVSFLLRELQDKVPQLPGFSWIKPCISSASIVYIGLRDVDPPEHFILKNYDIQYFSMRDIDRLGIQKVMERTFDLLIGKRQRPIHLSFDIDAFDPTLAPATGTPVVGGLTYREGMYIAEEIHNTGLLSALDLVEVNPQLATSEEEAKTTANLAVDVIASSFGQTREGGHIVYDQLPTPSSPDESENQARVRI
Description: in vitro enzyme assay to detect the production of urea directly proportional to the activity of Arginase II. Further: in the data most compounds retested in dose-response had high values. In kind it is functional. Conditions: 33.3 µM.

Assay [6] addresses T3, Proteasome subunit beta (Trypanosoma cruzi) (UniProt O96673).
T3 sequence (whole entry): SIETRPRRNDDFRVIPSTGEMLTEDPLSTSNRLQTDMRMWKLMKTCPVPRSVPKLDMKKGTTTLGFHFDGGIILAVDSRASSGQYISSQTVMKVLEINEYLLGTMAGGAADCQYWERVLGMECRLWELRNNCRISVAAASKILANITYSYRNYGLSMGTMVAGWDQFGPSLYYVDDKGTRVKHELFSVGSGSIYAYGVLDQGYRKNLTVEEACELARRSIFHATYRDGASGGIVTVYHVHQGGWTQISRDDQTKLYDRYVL
Description: Trypanosoma cruzi proteasome chymotrypsin-like activity (TcProtChymo) assay. Further: in the data most compounds retested in dose-response had high values. It counts as functional. Conditions: 9.37 µM.

The species entered for the next assay is Homo sapiens. Description: To identify inhibition of the IFN signalling (Jak-Stat) pathway via expression of an eGFP reporter gene under the control of an IFN-stimulated response element (ISRE) containing MxA promoter. In kind it is functional. Conditions: 30 µM.
Assay [7] has as its target T4, Tyrosyl-tRNA synthetase, putative (Trypanosoma cruzi (strain CL Brener)) (UniProt Q4DSP6).
T4 sequence (whole entry): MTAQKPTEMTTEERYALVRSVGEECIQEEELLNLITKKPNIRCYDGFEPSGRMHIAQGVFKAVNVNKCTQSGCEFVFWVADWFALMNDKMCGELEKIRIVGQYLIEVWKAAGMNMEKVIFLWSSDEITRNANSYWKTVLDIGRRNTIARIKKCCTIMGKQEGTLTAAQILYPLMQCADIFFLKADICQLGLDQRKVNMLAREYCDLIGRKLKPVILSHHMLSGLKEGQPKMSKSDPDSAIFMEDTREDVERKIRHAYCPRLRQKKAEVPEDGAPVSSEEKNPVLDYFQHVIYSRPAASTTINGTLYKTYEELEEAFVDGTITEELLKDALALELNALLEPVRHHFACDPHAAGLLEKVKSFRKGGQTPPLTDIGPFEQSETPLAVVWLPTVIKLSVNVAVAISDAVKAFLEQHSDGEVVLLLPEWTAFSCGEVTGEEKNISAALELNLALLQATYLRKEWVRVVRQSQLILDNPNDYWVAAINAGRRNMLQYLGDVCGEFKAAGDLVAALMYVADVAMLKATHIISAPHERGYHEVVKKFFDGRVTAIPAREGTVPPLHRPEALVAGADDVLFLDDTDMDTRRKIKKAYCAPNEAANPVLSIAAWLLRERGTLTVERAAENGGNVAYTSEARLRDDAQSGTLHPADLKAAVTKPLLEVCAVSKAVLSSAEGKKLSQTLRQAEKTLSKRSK
Description: Trypanosoma cruzi tyrosyl tRNA synthetase (TcYRS) _High Tyrosine SOP. Further: in the data most compounds retested in dose-response had high values. It counts as functional. The following applies: 30 µM.

Assay [8] concerns the target T4, Tyrosyl-tRNA synthetase, putative (Trypanosoma cruzi (strain CL Brener)). Description: Trypanosoma cruzi tyrosyl tRNA synthetase (TcYRS) SOP. In kind it is functional. The following applies: 30 µM.
Assay [9] addresses Chromo domain-containing protein 1 (Saccharomyces cerevisiae (strain ATCC 204508 / S288c) (Baker's yeast)) (UniProt P32657). Description: ScCHD-1 Enzyme Inhibition Assay. Further: in the data most compounds retested in dose-response had high values. It counts as functional. The following applies: 30 µM.

Protein translocase subunit SecA (Escherichia coli (strain K12)), sequence (P10408 whole entry): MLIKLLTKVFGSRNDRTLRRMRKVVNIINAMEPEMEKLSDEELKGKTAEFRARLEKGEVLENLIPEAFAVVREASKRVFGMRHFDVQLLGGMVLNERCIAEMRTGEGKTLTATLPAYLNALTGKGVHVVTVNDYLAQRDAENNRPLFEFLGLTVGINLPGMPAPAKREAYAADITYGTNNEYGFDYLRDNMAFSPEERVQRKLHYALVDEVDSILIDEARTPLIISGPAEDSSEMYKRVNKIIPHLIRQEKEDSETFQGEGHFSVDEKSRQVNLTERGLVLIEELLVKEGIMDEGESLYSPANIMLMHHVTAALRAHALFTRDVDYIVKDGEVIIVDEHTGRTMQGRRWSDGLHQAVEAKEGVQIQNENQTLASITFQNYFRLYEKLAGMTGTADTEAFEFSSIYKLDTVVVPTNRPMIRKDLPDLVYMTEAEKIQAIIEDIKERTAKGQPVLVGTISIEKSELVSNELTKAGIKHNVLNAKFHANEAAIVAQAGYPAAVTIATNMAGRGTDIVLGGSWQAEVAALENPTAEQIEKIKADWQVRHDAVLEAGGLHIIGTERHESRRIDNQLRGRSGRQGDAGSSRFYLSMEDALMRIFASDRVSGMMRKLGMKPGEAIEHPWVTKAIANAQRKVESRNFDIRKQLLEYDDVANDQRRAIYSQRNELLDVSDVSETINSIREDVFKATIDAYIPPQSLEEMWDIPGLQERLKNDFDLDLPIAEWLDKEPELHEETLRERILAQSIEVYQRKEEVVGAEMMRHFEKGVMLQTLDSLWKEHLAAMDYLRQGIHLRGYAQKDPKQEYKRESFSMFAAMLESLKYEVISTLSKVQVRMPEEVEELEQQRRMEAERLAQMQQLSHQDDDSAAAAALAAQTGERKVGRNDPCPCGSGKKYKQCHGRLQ
Sialic acid-binding Ig-like lectin 9 (Homo sapiens), sequence (Q9Y336 whole entry): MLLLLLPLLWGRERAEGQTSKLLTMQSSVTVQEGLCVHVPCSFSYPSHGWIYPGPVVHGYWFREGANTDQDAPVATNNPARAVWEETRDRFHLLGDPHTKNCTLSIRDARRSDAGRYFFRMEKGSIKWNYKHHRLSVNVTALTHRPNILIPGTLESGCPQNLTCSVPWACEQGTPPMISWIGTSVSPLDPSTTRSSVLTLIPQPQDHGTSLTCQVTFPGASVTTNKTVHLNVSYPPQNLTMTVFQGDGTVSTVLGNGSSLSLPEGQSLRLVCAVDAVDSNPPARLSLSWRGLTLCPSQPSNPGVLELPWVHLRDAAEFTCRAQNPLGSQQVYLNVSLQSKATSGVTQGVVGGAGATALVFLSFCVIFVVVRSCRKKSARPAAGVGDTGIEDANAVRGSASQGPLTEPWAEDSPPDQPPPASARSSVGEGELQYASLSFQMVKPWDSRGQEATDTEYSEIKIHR
Chromo domain-containing protein 1 (Saccharomyces cerevisiae (strain ATCC 204508 / S288c) (Baker's yeast)), sequence (P32657 whole entry, the tested form may be a part): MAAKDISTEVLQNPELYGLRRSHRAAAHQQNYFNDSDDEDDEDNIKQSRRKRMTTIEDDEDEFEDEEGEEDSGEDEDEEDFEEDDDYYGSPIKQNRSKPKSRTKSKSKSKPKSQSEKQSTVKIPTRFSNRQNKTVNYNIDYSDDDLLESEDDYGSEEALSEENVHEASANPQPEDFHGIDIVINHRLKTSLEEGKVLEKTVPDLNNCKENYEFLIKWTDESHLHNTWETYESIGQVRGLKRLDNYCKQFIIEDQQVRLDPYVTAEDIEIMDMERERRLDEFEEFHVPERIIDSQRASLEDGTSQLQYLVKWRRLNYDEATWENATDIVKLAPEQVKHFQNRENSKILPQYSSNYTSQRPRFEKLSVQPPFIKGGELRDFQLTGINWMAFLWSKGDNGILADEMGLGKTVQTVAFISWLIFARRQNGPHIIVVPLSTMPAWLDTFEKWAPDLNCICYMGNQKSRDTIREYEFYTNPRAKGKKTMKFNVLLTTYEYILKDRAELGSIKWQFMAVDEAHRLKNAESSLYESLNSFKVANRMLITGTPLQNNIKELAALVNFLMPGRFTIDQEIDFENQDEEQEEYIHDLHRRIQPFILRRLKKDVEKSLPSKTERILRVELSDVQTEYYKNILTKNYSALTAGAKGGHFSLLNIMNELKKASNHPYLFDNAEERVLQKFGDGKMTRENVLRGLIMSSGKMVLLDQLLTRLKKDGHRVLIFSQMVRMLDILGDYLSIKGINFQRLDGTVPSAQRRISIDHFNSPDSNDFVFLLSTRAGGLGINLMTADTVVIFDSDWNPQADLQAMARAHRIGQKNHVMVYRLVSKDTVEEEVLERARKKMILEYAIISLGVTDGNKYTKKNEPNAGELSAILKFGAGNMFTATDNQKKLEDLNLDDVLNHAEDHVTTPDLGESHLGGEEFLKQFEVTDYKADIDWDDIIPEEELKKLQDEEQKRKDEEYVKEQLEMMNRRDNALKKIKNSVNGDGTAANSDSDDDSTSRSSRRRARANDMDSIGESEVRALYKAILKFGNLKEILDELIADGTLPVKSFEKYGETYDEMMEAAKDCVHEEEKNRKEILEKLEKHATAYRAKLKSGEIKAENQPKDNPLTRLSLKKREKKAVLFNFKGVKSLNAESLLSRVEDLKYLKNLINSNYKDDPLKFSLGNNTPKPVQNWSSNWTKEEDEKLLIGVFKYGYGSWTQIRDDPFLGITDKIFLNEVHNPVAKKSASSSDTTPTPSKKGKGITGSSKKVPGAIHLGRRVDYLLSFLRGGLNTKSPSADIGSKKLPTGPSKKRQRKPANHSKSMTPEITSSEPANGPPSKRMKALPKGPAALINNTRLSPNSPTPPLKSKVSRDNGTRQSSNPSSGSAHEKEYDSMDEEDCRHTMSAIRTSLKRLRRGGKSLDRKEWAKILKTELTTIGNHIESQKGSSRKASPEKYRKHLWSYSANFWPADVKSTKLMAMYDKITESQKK

Turning to `CC(C)(C)n1cc(C(=O)N2CCN(Cc3ccsc3)CC2)cn1`, the Percent Effect in assay [1] was -3.19%; in [2] it was 10.5%; in [3], 2.2%; in assay [4] it was 9.1%; in the assay on Trypanosoma cruzi, 7.71%; in assay [5], -3.06%. Moreover, the Percent Effect in assay [6] is 3.51%; in the assay listed under Homo sapiens, -5.26%; in assay [7], 6.37%; in [8] it was 17.1%; in assay [9], -11%.
`Cc1cc2n(n1)CC(CNCc1ccc(-n3cccn3)nc1)CN2` (stereo unspecified): the Percent Effect in [1] was -1.63%; in [2], 5.26%; in [3], -8.03%; in assay [4], 8.37%; with Trypanosoma cruzi, 13.2%; in assay [5], -0.766%. Also, the Percent Effect was 7.69% in assay [6]; 1.93% in the assay filed under Homo sapiens; 11.3% in assay [7]; 21.9% in assay [8]; -9.89% in [9].
With `COc1c(C2CCCN2CC(=O)Nc2cc(C)no2)c(C)nn1C` (stereo unspecified), the Percent Effect in [1] is -5.41%; in assay [2] it was 13.5%; in assay [3] it was -3.77%; in [4] it was 4.82%; with Trypanosoma cruzi, -4.74%; in assay [5], -2.03%. The Percent Effect stood at 6.82% in assay [6]; 0.794% in the assay listed under Homo sapiens; 5.94% in [7]; 11% in assay [8]; 3.98% in assay [9].
Regarding `c1cnc(N2CCOCC3(CCCN(CC4CC4)C3)C2)cn1` (stereo unspecified), the Percent Effect in [1] is -1.84%; in assay [2], 5.33%; in assay [3], 1.73%; in assay [4], 4.28%; in the assay with Trypanosoma cruzi, -1.74%; in assay [5], -52.5%. Besides, the Percent Effect in assay [6] is 6.84%; in the assay listed under Homo sapiens it was -10.7%; in assay [7] it was 4.17%; in assay [8], 5%; in [9], -4.17%.
Consider `Cc1cc2c(=O)n3c(nc2s1)CCN(Cc1cnn(C)c1C)CC3`, for which the Percent Effect is -4.39% in assay [1]; 9.46% in [2]; 12.6% in assay [3]; -0.402% in assay [4]; -4.74% in the assay with Trypanosoma cruzi; 2.09% in assay [5]. The Percent Effect in [6] was 8.58%; in the assay listed under Homo sapiens, 7.67%; in assay [7], 5.38%; in assay [8], 9.09%; in assay [9], -8.69%.
Take `Cc1ccc(C2(CN3CCCC3)CCNCC2)nc1`: the Percent Effect in [1] is -3.03%; in assay [2] it was 8.11%; in assay [3], -4.02%; in assay [4] it was 3.83%; with Trypanosoma cruzi, 2.32%; in assay [5], -2.86%. Also, the Percent Effect was 11.6% in [6]; -11.7% in the assay listed under Homo sapiens; 10.1% in assay [7]; 9.76% in assay [8]; -0.82% in assay [9].
Consider `NC(=O)CSCC(=O)N1CCc2cc(Cl)cc(Cl)c2C1`, for which the Percent Effect is -5.75% in [1]; 15.6% in assay [2]; 4.28% in assay [3]; 36.8% in assay [4]; 6.98% with Trypanosoma cruzi; -57.9% in assay [5]. Also, the Percent Effect in [6] is 9.15%; in the assay listed under Homo sapiens it was -7.69%; in assay [7] it was 3.23%; in [8] it was 8.64%; in assay [9] it was -8.22%.
On to `Cc1ccc(S(=O)(=O)N2C[C@@H]3C[C@@H](NC(=O)C(C)(C)C)[C@@H]3C2)cc1`, for which the Percent Effect in assay [1] is -5.99%; in assay [2], 14.9%; in assay [3], 5.25%; in [4] it was 4.69%; in the assay on Trypanosoma cruzi, 2.77%; in assay [5], -3.48%. Further, the Percent Effect is 12.3% in assay [6]; 2.6% in the assay listed under Homo sapiens; 3.23% in assay [7]; 9.09% in [8]; -22.4% in assay [9].
Consider `COc1cccc2c1OCC(C(=O)N(C)CCCc1cnn(C)c1)C2` (stereo unspecified), for which the Percent Effect in assay [1] was -3.02%; in [2] it was 0%; in assay [3] it was -14.1%; in [4] it was -2.21%; in the assay with Trypanosoma cruzi, -6.27%; in assay [5] it was 3.64%. In addition, the Percent Effect in assay [6] is 4.79%; in the assay listed under Homo sapiens, 12.6%; in [7], 0%; in [8], 7.5%; in [9], -4.59%.
With `CCCS(=O)(=O)N1CCC2(CN(c3cnn(C)c3)C(=O)CN2C)C1` (stereo unspecified), the Percent Effect is 1.02% in assay [1]; 10.8% in [2]; 5.11% in [3]; -11.2% in assay [4]; -4.69% in the assay with Trypanosoma cruzi; 0.833% in assay [5]. Further, the Percent Effect in assay [6] amounted to 20.4%; in the assay listed under Homo sapiens it was 6.16%; in [7] it was 6.93%; in assay [8] it was 8.54%; in assay [9], 1.55%.
Consider `COc1cccc(-c2noc(-c3ccc(NCC4CC4)nc3)n2)c1OC`, for which the Percent Effect in assay [1] is -6.26%; in [2] it was 0%; in [3] it was -3.38%; in [4], 6.76%; in the assay on Trypanosoma cruzi, 8.47%; in assay [5], 2.08%. Further, the Percent Effect is 11% in assay [6]; 31.3% in the assay filed under Homo sapiens; 4.92% in assay [7]; 13.6% in assay [8]; -1.62% in assay [9].
